Records with an inconclusive call do not appear. The source made the active and inactive calls. Rule for the calls, unless noted: active = hit-call score of the fitted dose curve at least 0.9, where 1 is the maximum; inactive = score below 0.9.

Here are results for 23 compounds from PubChem BioAssay (EPA / NIEHS).

Experiment [1] deals with human Retinoid X Receptor beta (RXRb), RXRB (gene 6257) (UniProt P28702). Kind of experiment: ATG_RXRb_TRANS: Attagene TRANS-FACTORIAL HepG2 Assay for human Retinoid X Receptor beta (RXRb) (AID 2283013; active = hit-call score of the fitted dose curve at least 0.9, where 1 is the maximum). In short, it runs like this:
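Read-out: reporter mRNA induction via RT-PCR plus capillary electrophoresis fluorescence, analysed as signal increase relative to DMSO. Cells were human HepG2, transiently transfected with GAL4-UAS reporter constructs and chimeric receptor-Gal4 fusions, dosed for 24 h.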

Read-out in experiment [2]: E-selectin (Homo sapiens) (UniProt P16581)
The experiment is described as follows: BSK_3C_Eselectin: BioMAP Diversity Plus: 3C Assay for Eselectin Biomarker Activity (AID 2283015).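 For outcome: cell surface E-selectin protein quantified by ELISA 24 h after dosing.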 Particulars: primary human endothelial cells (HUVEC); actives raise or lower the signal. A digest of the protocol: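 Primary human umbilical vein endothelial cells (3C system) were dosed with chemical and cell-surface E-selectin measured by ELISA 24 h later. Bidirectional curve fitting used DMSO as negative control and baseline.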

Read-out in experiment [3]: Interleukin-1 alpha (IL1a), IL1A (gene 3552)
The experiment is described as follows: BSK_BE3C_IL1a: BioMAP Diversity Plus: BE3C Assay for Interleukin-1 alpha (IL1a) Biomarker Activity (AID 2283016). The following applies: primary human bronchial epithelial cells; actives raise or lower the signal. In short, it runs like this:
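ELISA read-out of IL-1a from human lung bronchial epithelial primary cells, 24 h post-dose. Gain or loss of signal fitted relative to DMSO negative control.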

Read-out in experiment [4]: Monocyte Chemoattractant Protein-1 (MCP1), CCL2 (gene 6347)
The experiment is described as follows: BSK_3C_MCP1: BioMAP Diversity Plus: 3C Assay for Monocyte Chemoattractant Protein-1 (MCP1) Biomarker Activity (AID 2283017). Particulars: primary human endothelial cells (HUVEC); actives raise or lower the signal. A digest of the protocol: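 Primary human umbilical vein endothelial cells (3C system) were exposed to test chemical for 24 h, after which MCP-1 was quantified by ELISA. Activity was fitted bidirectionally against DMSO as negative control and baseline.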

Read-out in experiment [5]: Monocyte Chemoattractant Protein-1 (MCP1), CCL2 (gene 6347)
The experiment is described as follows: BSK_4H_MCP1: BioMAP Diversity Plus: 4H Assay for Monocyte Chemoattractant Protein-1 (MCP1) Biomarker Activity (AID 2283018). Particulars: primary human endothelial cells (HUVEC); actives raise or lower the signal. In short, it runs like this: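 HUVEC primary cells, 24 h post-dose, MCP-1 by ELISA. Gain or loss of signal fitted bidirectionally vs DMSO baseline. Cytotoxicity: SRB stain (0.1% after 10% TCA fixation), read 560 nm, parallel cultures.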

Read-out in experiment [6]: Human Leukocyte Antigen - DR isotype (HLADR), HLA-DRA (gene 3122)
The experiment is described as follows: BSK_3C_HLADR: BioMAP Diversity Plus: 3C Assay for Human Leukocyte Antigen - DR isotype (HLADR) Biomarker Activity (AID 2283019). Particulars: primary human endothelial cells (HUVEC); actives raise or lower the signal. A digest of the protocol: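 Primary human umbilical vein endothelial cells (3C system) were dosed with compound and cell-surface HLA-DR was quantified by ELISA at 24 h. Activity was fitted bidirectionally against DMSO as negative control and baseline.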

Read-out in experiment [7]: Interleukin-8 (IL8), CXCL8 (gene 3576)
Kind of experiment: BSK_3C_IL8: BioMAP Diversity Plus: 3C Assay for Interleukin-8 (IL8) Biomarker Activity (AID 2283020). The following applies: primary human endothelial cells (HUVEC); actives raise or lower the signal. In short, it runs like this: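 HUVEC, 3C stimulation; 24 h compound exposure; IL-8 read by ELISA; gain or loss of signal fitted relative to DMSO control.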

Read-out in experiment [8]: Monokine induced gamma interferon (MIG), CXCL9 (gene 4283)
Kind of experiment: BSK_3C_MIG: BioMAP Diversity Plus: 3C Assay for Monokine induced gamma interferon (MIG) Biomarker Activity (AID 2283021).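 For AC50: MIG protein level measured by immunoassay in the treated endothelial cultures.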 Particulars: primary human endothelial cells (HUVEC); actives raise or lower the signal. A digest of the protocol: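 HUVEC, 3C system; 24 h chemical exposure; MIG by ELISA; bidirectional fit vs DMSO baseline.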

In experiment [9] the target is human Vitamin D Receptor (VDR), VDR (gene 7421) (UniProt P11473). The experiment is described as follows: ATG_VDR_TRANS: Attagene TRANS-FACTORIAL HepG2 Assay for human Vitamin D Receptor (VDR) (AID 2283022; active = hit-call score of the fitted dose curve at least 0.9, where 1 is the maximum). A digest of the protocol: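 HepG2 cells were transiently transfected with multiple GAL4-UAS reporter units, so signal reflects exogenous chimeric receptor-Gal4 activity. After 24 h compound exposure, reporter mRNA was measured by RT-PCR, fluorescent labelling and capillary electrophoresis, fitted for gain of signal versus DMSO.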

The target in experiment [10] is human Thyroid Receptor alpha (THRa1), THRA (gene 7067) (UniProt P10827). Kind of experiment: ATG_THRa1_TRANS: Attagene TRANS-FACTORIAL HepG2 Assay for human Thyroid Receptor alpha (THRa1) (AID 2283014; active = hit-call score of the fitted dose curve at least 0.9, where 1 is the maximum). A digest of the protocol: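 HepG2 cells transiently transfected with multiplexed GAL4-UAS reporter units for exogenous chimeric THRa1-Gal4; reporter mRNA measured 24 h after dosing by RT-PCR, 6-FAM labelling, HpaI digestion and capillary electrophoresis. Gain-of-signal fitted versus DMSO baseline.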
human Thyroid Receptor alpha (THRa1), THRA (gene 7067), sequence (P10827 whole entry, looked up, the tested form may be a part): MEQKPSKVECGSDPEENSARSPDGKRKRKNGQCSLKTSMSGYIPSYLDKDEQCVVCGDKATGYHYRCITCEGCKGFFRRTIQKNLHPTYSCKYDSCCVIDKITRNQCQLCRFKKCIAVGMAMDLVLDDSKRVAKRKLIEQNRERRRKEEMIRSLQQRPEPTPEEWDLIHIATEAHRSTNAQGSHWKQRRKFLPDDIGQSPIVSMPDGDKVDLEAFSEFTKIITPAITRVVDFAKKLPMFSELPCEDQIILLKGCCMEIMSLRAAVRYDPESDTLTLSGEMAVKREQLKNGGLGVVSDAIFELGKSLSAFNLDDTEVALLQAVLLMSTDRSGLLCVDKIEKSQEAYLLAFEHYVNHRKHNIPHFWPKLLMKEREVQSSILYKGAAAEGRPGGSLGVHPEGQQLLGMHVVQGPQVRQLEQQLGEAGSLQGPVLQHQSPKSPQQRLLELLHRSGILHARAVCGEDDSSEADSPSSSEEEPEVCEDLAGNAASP

E-selectin (Homo sapiens), sequence (P16581 whole entry, looked up): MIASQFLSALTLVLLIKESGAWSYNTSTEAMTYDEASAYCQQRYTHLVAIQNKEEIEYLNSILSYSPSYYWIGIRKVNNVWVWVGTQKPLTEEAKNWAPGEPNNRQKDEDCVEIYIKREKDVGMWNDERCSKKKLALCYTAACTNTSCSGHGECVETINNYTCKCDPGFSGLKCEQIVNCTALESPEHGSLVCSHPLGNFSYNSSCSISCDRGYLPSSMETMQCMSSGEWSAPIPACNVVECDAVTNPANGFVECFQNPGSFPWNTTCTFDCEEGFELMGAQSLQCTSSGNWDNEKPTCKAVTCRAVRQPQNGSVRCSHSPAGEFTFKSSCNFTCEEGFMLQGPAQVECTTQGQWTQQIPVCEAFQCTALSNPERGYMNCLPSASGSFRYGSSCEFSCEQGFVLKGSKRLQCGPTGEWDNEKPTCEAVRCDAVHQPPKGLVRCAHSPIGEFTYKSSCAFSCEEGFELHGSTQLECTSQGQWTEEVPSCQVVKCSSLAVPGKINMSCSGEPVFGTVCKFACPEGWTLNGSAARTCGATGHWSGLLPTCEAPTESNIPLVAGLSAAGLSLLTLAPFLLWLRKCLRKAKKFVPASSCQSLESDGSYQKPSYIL
human Vitamin D Receptor (VDR), VDR (gene 7421), sequence (P11473 whole entry, looked up, the tested form may be a part): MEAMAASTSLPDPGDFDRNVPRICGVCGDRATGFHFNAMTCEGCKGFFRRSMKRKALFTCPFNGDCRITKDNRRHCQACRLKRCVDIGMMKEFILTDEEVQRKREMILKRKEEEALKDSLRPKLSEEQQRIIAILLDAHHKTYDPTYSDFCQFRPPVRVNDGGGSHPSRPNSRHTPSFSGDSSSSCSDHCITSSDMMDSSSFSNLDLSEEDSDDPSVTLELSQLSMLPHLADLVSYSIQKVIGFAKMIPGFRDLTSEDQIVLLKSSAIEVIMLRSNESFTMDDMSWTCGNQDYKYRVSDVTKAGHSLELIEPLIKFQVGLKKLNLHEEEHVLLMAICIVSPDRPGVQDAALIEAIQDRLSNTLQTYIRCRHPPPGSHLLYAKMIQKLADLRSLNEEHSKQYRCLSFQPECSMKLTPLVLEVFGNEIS
human Retinoid X Receptor beta (RXRb), RXRB (gene 6257), sequence (P28702 whole entry, looked up, the tested form may be a part): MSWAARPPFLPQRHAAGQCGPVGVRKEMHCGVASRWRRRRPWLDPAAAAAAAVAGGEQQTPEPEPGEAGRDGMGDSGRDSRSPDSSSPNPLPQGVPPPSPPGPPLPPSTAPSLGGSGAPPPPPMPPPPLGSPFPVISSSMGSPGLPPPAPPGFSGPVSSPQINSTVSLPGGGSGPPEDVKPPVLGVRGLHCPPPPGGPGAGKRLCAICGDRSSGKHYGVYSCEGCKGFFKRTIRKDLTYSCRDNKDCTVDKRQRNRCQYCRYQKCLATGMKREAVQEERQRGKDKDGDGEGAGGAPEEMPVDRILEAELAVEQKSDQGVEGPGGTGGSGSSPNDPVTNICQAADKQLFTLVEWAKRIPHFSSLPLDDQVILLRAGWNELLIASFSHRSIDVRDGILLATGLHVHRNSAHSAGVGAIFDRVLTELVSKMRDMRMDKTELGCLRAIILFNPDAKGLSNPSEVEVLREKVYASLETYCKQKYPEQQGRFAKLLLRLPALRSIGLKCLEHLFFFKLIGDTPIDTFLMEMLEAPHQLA

Usually AC50 stands for the concentration at which the activity in the assay is half-maximal. As to `CCCCCCCCCCCCCCCO`, the half-maximal activity concentration (AC50) in experiment [1] was 27.5 µM (active); in experiment [2] it was 26.9 µM (active); in [4], 32.6 µM (active); in [5], 29.1 µM (active); in [6], 31.4 µM (active); in experiment [7] it was 31.2 µM (active). Also, the outcome in experiment [3], in experiment [8] and in [9] was inactive.
Turning to `C=CCCCCCCCCC(=O)O`, in experiment [1], the AC50 is 74.8 µM (active). Also, the result in [2], in [3], in experiment [4], in [5], in experiment [6] and in experiment [7] was inactive. For the same compound, the result in [8] and in [9] was inactive.
Consider `CC(O)CN(CCN(CC(C)O)CC(C)O)CC(C)O` (stereo unspecified), for which the result in [1], in experiment [2], in experiment [3], in experiment [4], in experiment [5] and in experiment [6] was inactive. In addition, the result in experiment [7], in experiment [8] and in [9] was inactive.
In the case of `CC(=O)OC[C@H]1O[C@@](COC(C)=O)(O[C@H]2O[C@H](COC(C)=O)[C@@H](OC(C)=O)[C@H](OC(C)=O)[C@H]2OC(C)=O)[C@@H](OC(C)=O)[C@@H]1OC(C)=O`, the call in [1], in [2], in [3], in [4], in [5] and in [6] was inactive. The outcome in [7], in [8] and in experiment [9] was inactive.
On to `CCCCCCCCCCCCc1ccccc1`, for which the AC50 is 61.2 µM (active) in [1] and 33.2 µM (active) in [6]. The outcome in [3], in experiment [4], in experiment [5], in experiment [7], in [8] and in experiment [9] was inactive.
On to `C=CC(=C)CCC=C(C)C`, for which the outcome in [1], in [2], in experiment [3], in [4], in [5] and in experiment [6] was inactive. In addition, the result in experiment [7], in experiment [8] and in [9] was inactive.
`On1ccccc1=S`: the compound was called inactive in experiment [10], in [7] and in experiment [9]. The AC50 in experiment [2] is 18.3 µM (active); in experiment [3], 4.99 µM (active); in [4] it was 28.8 µM (active); in experiment [5], 30.8 µM (active); in experiment [6], 12.9 µM (active); in experiment [8], 32 µM (active).
In the case of `Cc1c(-c2cccnc2)c2ccccc2n1CCCCC(=O)O`, the compound was classed as inactive in experiment [1], in experiment [3], in [4], in [5], in [6] and in [7]. In addition, the result in experiment [8] was inactive.
With `CC(C)=CCCC(C)=CC=O`, the result in experiment [1], in [3], in [4], in experiment [5], in [6] and in [7] was inactive. Further, the outcome in experiment [8] and in experiment [9] was inactive.
As to `Clc1nc(Cl)c(Cl)c(Cl)c1Cl`, the compound was called inactive in [1], in experiment [4], in experiment [5], in experiment [8] and in experiment [9]. For the same compound, the AC50 in experiment [3] was 29.2 µM (active); in experiment [6], 31.2 µM (active); in experiment [7], 14.2 µM (active).
In the case of `O=C1OC(=O)C2C3C=CC(C3)C12` (stereo unspecified), the compound was called inactive in experiment [1], in experiment [3], in experiment [4], in experiment [5], in experiment [6] and in experiment [7]. Also, the outcome in experiment [8] and in experiment [9] was inactive.
Consider `Cc1ccc(S(=O)(=O)O)cc1C`, for which the result in experiment [1], in experiment [2], in experiment [3], in experiment [4], in experiment [5] and in experiment [6] was inactive. Besides, the outcome in experiment [7], in experiment [8] and in experiment [9] was inactive.
For `Cc1ccc(N)cc1O`, the compound was called inactive in experiment [1], in experiment [3], in experiment [4], in [5], in [6] and in experiment [7]. In addition, the outcome in [8] and in experiment [9] was inactive.
As to `CC[C@H]1CC[C@H](NCc2cc3c(cc2OC)[C@H]2C[C@H]2C(=O)N3C)[C@H](c2ccccc2)N1`, the outcome in experiment [1], in [3], in experiment [4], in experiment [5], in experiment [6] and in [7] was inactive. The outcome in experiment [8] and in [9] was inactive.
For the compound `Cn1c(=O)c2c(ncn2C)n(C)c1=O`, the result in experiment [1], in experiment [3], in [4], in [5], in [6] and in [7] was inactive. The outcome in experiment [8] was inactive.
As for `CC(C)=CCC/C(C)=C/CO`, the call in experiment [1], in [3], in [4], in experiment [5], in experiment [6] and in experiment [7] was inactive. Besides, the result in experiment [8] and in experiment [9] was inactive.
Turning to `CCOCCOCCOCCO`, the call in [10], in experiment [2], in experiment [3], in experiment [4], in experiment [5] and in experiment [6] was inactive. Also, the result in experiment [7], in [8] and in [9] was inactive.
As for `Cc1ccc(O)cc1`, the result in experiment [3], in experiment [4], in [5], in experiment [6], in experiment [7] and in [8] was inactive.
Regarding `Cc1ccc(C)c(O)c1`, the result in experiment [3], in experiment [4], in experiment [5], in [6], in experiment [7] and in experiment [8] was inactive. Also, in experiment [9], the compound was called inactive.
As for `CCC(C)(C)C(=O)O[C@H]1C[C@@H](C)C=C2C=C[C@H](C)[C@H](CC[C@@H]3C[C@@H](O)CC(=O)O3)[C@H]21`, the concentration at half-maximal activity (AC50) in [3] was 33.1 µM (active); in experiment [4], 18.6 µM (active); in experiment [5], 0.392 µM (active); in [6], 25.8 µM (active); in experiment [7], 26.5 µM (active). For the same compound, in experiment [8], the result was inactive.
Consider `Fc1ccccc1[C@@H](F)COC1CCC(Nc2ncnc3[nH]ncc23)CC1` (stereo partly specified), for which the outcome in experiment [3], in [5], in [8] and in experiment [9] was inactive. Moreover, the AC50 in [4] is 30.2 µM (active); in [6], 15.4 µM (active); in experiment [7], 20 µM (active).
With `CCN(C(=O)c1cc(C)cc(OC[C@H](C)Nc2ccncc2)c1)C(C)C`, the outcome in experiment [3], in experiment [4], in [5], in [6], in [7] and in experiment [8] was inactive.
Consider `O=C(O)CC(O)C(=O)O` (stereo unspecified), for which the outcome in experiment [2], in experiment [3], in experiment [4], in [5], in experiment [6] and in experiment [7] was inactive. In experiment [8], the result was inactive.
